From PubChem
AmpC inh detg: blocks E. coli AmpC beta-lactamase in detergent assay. P00811. AmpC hydrolysis of nitrocefin, absorbance 480 nm, 0.01% Triton. Potency, µM (series often up to 114 µM), without a hit: at the top dose activity change, negative = inhibition, hits mostly inhibitors. 370,000 compounds, 0.041% hits. AID 485294;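 further: 0% = no-compound wells and -100% = no-enzyme wells; nearly all actives have a fitted effect of over 25% in size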
Target sequence (P00811 whole entry, looked up): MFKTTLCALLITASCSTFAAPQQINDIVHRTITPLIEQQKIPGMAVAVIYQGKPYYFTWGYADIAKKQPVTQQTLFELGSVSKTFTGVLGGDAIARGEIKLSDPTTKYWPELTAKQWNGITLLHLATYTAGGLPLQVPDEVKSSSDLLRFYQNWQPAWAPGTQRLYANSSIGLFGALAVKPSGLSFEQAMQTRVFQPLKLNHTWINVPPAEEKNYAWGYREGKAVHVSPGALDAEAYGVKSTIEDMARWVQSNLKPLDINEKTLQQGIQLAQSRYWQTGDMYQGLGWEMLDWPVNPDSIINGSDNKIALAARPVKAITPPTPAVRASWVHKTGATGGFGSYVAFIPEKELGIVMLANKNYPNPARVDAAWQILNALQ
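AmpC (5.3 nM in the dispensed reagent) in 20 mM phosphate pH 7.0 with 0.01% (detergent screen) or 0.0001% Triton X-100 was preincubated with compounds for 15 min at room temperature. Nitrocefin was then added from an 800 uM solution, and hydrolysis was followed at 480 nm.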
AmpC inh no detg: blocks E. coli AmpC beta-lactamase in detergent-free assay; Potency, µM (series often up to 57.1 µM), for inactives: at the highest dose activity change, negative = inhibition, most hits filed as inhibitors; 330,000 compounds, 0.52% hits; AmpC nitrocefin hydrolysis, absorbance 480 nm, 0.0001% Triton; P00811;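 further: plate controls were no compound for no effect and no enzyme for full effect; nearly all actives have a fitted effect of over 20% in size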
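AmpC (5.3 nM in the dispensed reagent) in 20 mM phosphate pH 7.0 with 0.01% (detergent screen) or 0.0001% Triton X-100 was preincubated with compounds for 15 min at room temperature. Nitrocefin was then added from an 800 uM solution, and hydrolysis was followed at 480 nm.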
Sm TGR inh: S. mansoni TGR enzyme inhibition | Potency, µM (titrated, usually from 114 µM), for the others: at the top dose activity change, negative = inhibition, hits mostly inhibitors | 360,000 compounds, 3% hits | purified TGR, DTNB reduction, TNB absorbance 405 nm | AID 485364 | Q962Y6; further: nearly all actives have a fitted effect of over 60% in size
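Kinetic colorimetric format: TGR-catalysed, NADPH-driven DTNB reduction monitored via TNB absorbance. Enzyme dispensed at 20 nM; compound exposure 15 min at room temperature before reaction start.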
Numbers without * were called inactive; ? = inconclusive; · = no result given; [ ] = dose if it differs, or a comment. Sampled rows, rich in hits. Any-hit rate of the full collection: about 3.3%. The call rests on the fitted dose curve; in most records, active means well fitted curve in the direction sought with a large enough effect; inconclusive means small, poorly fitted or top-dose-only effect, or another doubt; inactive means no such curve, though single readings can be large; an effect the other way counts as inactive or inconclusive. Unless noted, on the % scale 0 is the no-effect control and ±100 the full control effect; potency means the concentration at half of the fitted maximal effect.

SMILES	AmpC inh detg	AmpC inh no detg	Sm TGR inh
CCN(CCCNC(=O)c1cc(Nc2ccccc2OC)nc2ccccc12)c1cccc(C)c1	5%	·	21%
COC(=O)N1C(=O)[C@](c2ccccc2)(C(C)C)N1C(=O)OC	-13%	6%	0%
COc1ccc(NC(=O)Nc2ccccc2OCc2cc(=O)n3ccccc3n2)c(OC)c1	-1%	·	-4%
O=C(O)c1ccc2c3c(ncnc13)-c1ccccc1C2=O	-19%	1%	50µM*
Cc1cccc(C)c1NC(=S)NCc1ccncc1	3%	-30%	28µM*
Cc1ccc(C(=O)N/C(=C/c2ccco2)C(=O)NCc2ccco2)cc1	2%	-36%	40µM*
CCCOCc1cc(CN2CCN(c3ccccc3OC)CC2)c(O)c2ncccc12	19%	·	40µM*
O=S(=O)(c1cccc(NC(=S)Nc2ccc(Br)cc2Cl)c1)N1CCOCC1	-8%	-47%	14µM*
O=C(C1CCCO1)N1CCN(Cc2c(O)ccc3ccccc23)CC1 (stereo not drawn)	-5%	7%	0.5µM*
CC(C)(C)c1[nH]nc2c1C(c1ccoc1)C(C#N)=C(N)O2 (stereo not drawn)	1%	-10%	5%
CC(C)CN(CC(C)C)C1=N/C(=C\c2ccco2)C(=O)N1c1ccccc1	4%	-21%	6.3µM*
S=C(NCc1ccncc1)Nc1ccc(Br)cc1Cl	-5%	2%	35µM*
COc1cccc(-c2nc3c(C#N)c[nH]n3c2NC2CCCC2)c1OC	2%	·	-2%
CN1c2ccccc2C(O)=C(C(=O)Nc2ccccc2)S1(=O)=O	7%	-28%	67%
CCOC(=O)C1CCN(Cc2c(O)c3ccccc3oc2=O)CC1	-2%	-21%	-35%
Cc1cc(Br)ccc1NC(=O)C1(S(=O)(=O)c2ccc(Cl)cc2)CC1	18%	·	-2%
COc1ccc(OC)c(NC(=O)Cc2c(C(=O)O)n(C)c3ccc(C)cc23)c1	12%	·	22%
N#CC(=Cc1ccc(O)cc1)C(N)=C(C#N)C#N	-10%	-16%	-6%
O=C(CCNC(=O)c1ccco1)NCc1ccc(F)cc1	·	-17%	·
CCN1CCOC(=O)C1CC(=O)Nc1cc(Cl)ccc1OC (stereo not drawn)	-1%	·	14µM*
O=c1c2c3c(sc2n(CCN2CCCC2)c(=O)n1Cc1ccco1)CCCCC3	5%	24%	0%
CCOC(=O)c1cccc(NC(=S)NC(=O)c2cccnc2)c1	4%	39%	22µM*
COc1ccc2c(c1)n([O-])c1c([n+]2=O)CCC1	?	-22%	40µM*
O=C(CCl)c1ccc2c(c1)CCN2C(=O)C1CC1	-4%	-27%	7.1µM*
CN(c1ccccc1C(=O)Nc1ccccc1C(=O)NCc1ccco1)S(C)(=O)=O	?	-18%	?
SMILES	AmpC inh detg	AmpC inh no detg	Sm TGR inh
COc1ccc(C2=C(C)C(N3CCC(C(=O)NCc4ccco4)CC3)=NS2(=O)=O)cc1	-1%	·	-27%
COc1ccc(NC(=O)N/C=C/c2ccco2)cc1	-1%	-24%	14µM*
COC(=O)c1nc(NC(=O)c2cc(OC)c(OC)c(OC)c2)n[nH]1	-3%	-14%	32µM*
COc1ccc2oc3cc(C)[n+]([O-])c(-c4ccc(Cl)cc4)c3c2c1	-8%	2%	1%
COc1cccc(-c2nc(CS(=O)(=O)CC(=O)NC3CCCCCC3)c(C)o2)c1	?	66%	?
O=C(Nc1cccc(F)c1)C1CCN(c2nc3ccccc3[nH]2)CC1	21%	·	3%
CCOC(=O)c1cnc2ccc(Br)cc2c1NCCCN1CCOCC1	-1%	-4%	45µM*
COc1ccc(-n2nc3c(c2NC(=O)c2ccco2)CS(=O)(=O)C3)cc1	0%	-30%	45µM*
O=C(CCS(=O)(=O)c1ccccc1)Nc1nc2c(s1)COc1ccccc1-2	-1%	-33%	32µM*
CC1CCN(C(=O)c2cc(-c3cccc(Cl)c3)on2)CC1	25%	·	0%
C/C(=C\c1cccc(Cl)c1Cl)C(=O)c1c(C)cc(C)[nH]c1=O	-8%	-1%	1%
CS(=O)(=O)N(Cc1ccccc1)c1ccc(C(=O)Nc2ccc(Cl)cc2)cc1	15%	·	0%
Cc1cccc(NC(=O)CN2C(=O)S/C(=C\c3cc(C)n(C)c3C)C2=O)c1	-14%	-22%	?
CCC(C(=O)NCc1ccco1)N(C(=O)CNS(=O)(=O)c1ccc(F)cc1)c1ccccc1F (stereo not drawn)	?	-4%	45µM*
CC(=O)/C(=N/Nc1cccc(C)c1)N1CCOCC1	0%	-10%	50µM*
CC(=O)c1ccc(NC(=O)C2CCN(S(=O)(=O)c3cccc4cccnc34)CC2)cc1	?	-22%	7%
Cc1ccc(N2C(=O)C(Cl)=C(N3CCN(C)CC3)C2=O)c(C)c1	-5%	-12%	?
COc1ccccc1CCNC(=O)c1ccc(-c2nc(CSc3ccc(C)cc3)c(C)o2)cc1	-1%	·	-2%
CCn1c(SCC(=O)N2CCN(c3ccccc3)CC2)nc2c(c1=O)SC(C)C2 (stereo not drawn)	-7%	77%	-1%
Cc1cc(/C=C2\C(=O)NC(=O)N(c3ccc(F)cc3)C2=O)c(C)n1-c1ccc(C(=O)O)cc1	-11%	-19%	-35%
O=C1CC(N2CCN(C/C=C/c3ccccc3)CC2)C(=O)N1Cc1ccc(N2CCCC2=O)cc1 (stereo not drawn)	?	125%	-30%
Cc1cc(=O)oc2cc(Oc3ccc([N+](=O)[O-])cc3[N+](=O)[O-])ccc12	-15%	-33%	50µM*
CC(=O)NC(Cc1ccccc1)C(=O)NC(Cc1ccccc1)C(=O)O (stereo not drawn)	4%	5%	?
COc1cc(CNc2ccccc2SC)ccc1O	?	-42%	2.2µM*
Cc1ccc2oc(C(=O)N(Cc3ccccc3F)C3CCS(=O)(=O)C3)c(C)c2c1 (stereo not drawn)	-9%	·	2%
SMILES	AmpC inh detg	AmpC inh no detg	Sm TGR inh
O=C(Cn1cc(SCc2ccc(C(F)(F)F)cc2)c2ccccc21)N1CCCC1	15%	·	7%
CCC1=[N+](CC(=O)c2ccc(C)cc2)CCn2c(C)ccc21	-11%	8%	-34%
COc1ccc(S(=O)(=O)NCC2CCCN(Cc3ccc(C)o3)C2)cc1 (stereo not drawn)	3%	1%	35µM*
Cc1ccc(NC(=O)C2CCN(S(=O)(=O)c3ccc4c(c3)CCCN4C(=O)C3CCC3)CC2)cc1	1%	·	-8%
Cc1ccc2c(c1)c(=O)c(C(=O)c1ccncc1)cn2CC(=O)Nc1ccccc1Cl	-7%	·	-7%
CCCc1cc(=O)[nH]c(SCC(=O)N2N=C(c3ccc(Cl)cc3)CC2c2ccco2)n1 (stereo not drawn)	-1%	-15%	1%
